Measurements reported in PubChem BioAssay (NCI).
This is part of a sample that, as a whole, favours compounds with a hit. Of some 79,000 tested, about 15% had one in any assay. Values without a mark were called inactive. Active and inactive are the calls of the source. Cut-off read from the data, not from the text of the source: active = growth inhibition above about 70%; inactive = the rest.

Assay: NCI Yeast Anticancer Drug Screen. Data for the rad14 strain (AID 159);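 note: 0% = growth of vehicle-treated control cultures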
Settings: S. cerevisiae rad14 strain growth inhibition; at 1.2 µM; active compounds read high
Procedure, shortened: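 A mutant yeast strain defective in DNA damage repair is treated with compound; inhibition of its growth is scored against untreated, vehicle-exposed cultures.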

SMILES | growth inhibition
CCCCCCCCCCC1CCC(=O)O1 (configuration not stated) | 1%
O=[N+]([O-])c1cc(CCl)ccc1CCl | 8%
Nc1ccc2c(c1)C(=O)c1cccc(N)c1C2=O | 5%
CCCCCCCCCCNC(=O)OCC | -4%
CC1=C(C)Cc2c(O)ccc(O)c2C1 | 2%
COc1ccc2c(c1)C(=O)c1ccccc1C2 | 1%
CCC(=O)OCCn1c2nc(=O)[nH]c(=O)c-2nc2cc(C)c(C)cc21 | 3%
O=C(OCCN1CCCCCC1)C(c1ccsc1)C1CCCCC1 (configuration not stated) | 35%
Oc1c(Br)cc(Br)cc1C1CCCCC1 | -22%
CC1(C)[C@@H]2CC[C@]1(C)[C@H](OC(=O)CSC#N)C2 | -2%
S=C(N/N=C(/c1ccccc1)c1ccccn1)N1CCCCCC1 | -5%
Cc1ccc2[nH]c3c(C)c4cc[n+](C)cc4c(C)c3c2c1 | 16%
CNC(=O)OCc1c(COC(=O)NC)c(-c2ccc(-c3ccccc3)cc2)n(C)c1C | -13%
COc1ccccc1/C=C1\Sc2scc(-c3cccc([N+](=O)[O-])c3)[n+]2C1=O | 28%
O=[N+]([O-])c1ccc2c(c1)C(N1CCN(CCO)CC1)Cc1ccc(F)cc1S2 (configuration not stated) | -2%
Cc1ccc(CCC2=CCCc3c2ccc2ccccc32)cc1 | -4%
O=[N+]([O-])c1cccc2nccc(NCCCO)c12 | -9%
Cc1ccc(-n2cc(-c3ccc(Cl)cc3)c(C#N)c2N)cc1 | -1%
Cc1ccc(S/N=C\c2ccccc2O)cc1 | -2%
O=C(O)C1OC1(c1cccc(Cl)c1)c1ccccc1Cl (configuration not stated) | -19%
NC(=S)N/N=C\c1nccc2ccccc12 | -3%
Clc1cccc(C(Nc2nncs2)Nc2nncs2)c1Cl | -2%
O=C(OCC=C1CCCC1)c1cc([N+](=O)[O-])cc([N+](=O)[O-])c1 | -2%
O=C(Nc1ccccc1)C(=O)C(C(=O)c1ccccc1)C(c1ccccc1)c1ccccc1 (configuration not stated) | 3%
N#CN1C2CCC1CC(=O)C2 | -26%
COc1ccccc1C(=O)OCC1CCCN2CCCCC12 (configuration not stated) | 10%
CCNc1nnc(CSc2nc(-c3ccccc3)c(-c3ccccc3)[nH]2)s1 | -10%
O=C1c2ccccc2-c2n[nH]c3cccc1c23 | -18%

Same assay, conditions: S. cerevisiae rad14 strain growth inhibition; at 3.7 µM; active compounds read high

SMILES | growth inhibition
CCC/C(Cl)=N\OC(=O)Nc1cccc(C(F)(F)F)c1 | 14%
[O-][n+]1c2ccc(O)cc2nc2ccc(Cl)cc21 | 8%
Clc1ccccc1C1OC1c1ccccc1Cl (configuration not stated) | -46%
c1ccc2c(c1)c1ncccc1c1nccnc21 | 3%
CC(=O)Nc1ccc2c(c1)C(=Nc1ccc(C(=O)O)cc1)c1ccccc1-2 | 1%
COc1ccc(OC)c2cc3ccccc3cc12 | -6%
COc1cc(C2c3cc4c(cc3OC(NNc3ccccc3)C2C)OCO4)cc(OC)c1OC (configuration not stated) | 1%
O=C1c2cc([N+](=O)[O-])ccc2-c2cccc(F)c21 | 11%
CCCCCCCCCCCC(=O)N(C)C | 2%
CCCCCCCCCCCC1=C(O)C(=O)C=C(O)C1=O | 0%
Cc1ccc(CSC(N)=Nc2ccccc2)cc1C | -14%
CCCCCCCCCCC1CCC(=O)O1 (configuration not stated) | 3%
O=[N+]([O-])c1cc(CCl)ccc1CCl | 13%
Nc1ccc2c(c1)C(=O)c1cccc(N)c1C2=O | 11%
CCCCCCCCCCNC(=O)OCC | -4%
CC1=C(C)Cc2c(O)ccc(O)c2C1 | 9%
COc1ccc2c(c1)C(=O)c1ccccc1C2 | 6%
CCC(=O)OCCn1c2nc(=O)[nH]c(=O)c-2nc2cc(C)c(C)cc21 | 0%
O=C(OCCN1CCCCCC1)C(c1ccsc1)C1CCCCC1 (configuration not stated) | 36%
Oc1c(Br)cc(Br)cc1C1CCCCC1 | -4%

SMILES | growth inhibition
CC1(C)[C@@H]2CC[C@]1(C)[C@H](OC(=O)CSC#N)C2 | -1%
S=C(N/N=C(/c1ccccc1)c1ccccn1)N1CCCCCC1 | -4%
Cc1ccc2[nH]c3c(C)c4cc[n+](C)cc4c(C)c3c2c1 | 6%
CNC(=O)OCc1c(COC(=O)NC)c(-c2ccc(-c3ccccc3)cc2)n(C)c1C | -13%
COc1ccccc1/C=C1\Sc2scc(-c3cccc([N+](=O)[O-])c3)[n+]2C1=O | 90% (active)
O=[N+]([O-])c1ccc2c(c1)C(N1CCN(CCO)CC1)Cc1ccc(F)cc1S2 (configuration not stated) | -1%
Cc1ccc(CCC2=CCCc3c2ccc2ccccc32)cc1 | -4%
O=[N+]([O-])c1cccc2nccc(NCCCO)c12 | 4%
Cc1ccc(-n2cc(-c3ccc(Cl)cc3)c(C#N)c2N)cc1 | 1%
Cc1ccc(S/N=C\c2ccccc2O)cc1 | -6%
O=C(O)C1OC1(c1cccc(Cl)c1)c1ccccc1Cl (configuration not stated) | -12%
NC(=S)N/N=C\c1nccc2ccccc12 | 4%
Clc1cccc(C(Nc2nncs2)Nc2nncs2)c1Cl | -2%
O=C(OCC=C1CCCC1)c1cc([N+](=O)[O-])cc([N+](=O)[O-])c1 | 1%
O=C(Nc1ccccc1)C(=O)C(C(=O)c1ccccc1)C(c1ccccc1)c1ccccc1 (configuration not stated) | 0%
N#CN1C2CCC1CC(=O)C2 | -23%
COc1ccccc1C(=O)OCC1CCCN2CCCCC12 (configuration not stated) | 17%
CCNc1nnc(CSc2nc(-c3ccccc3)c(-c3ccccc3)[nH]2)s1 | -4%
O=C1c2ccccc2-c2n[nH]c3cccc1c23 | -24%
